Compound activity: PubChem BioAssay, National Center for Advancing Translational Sciences (NCATS)
Lassa entry inh: Lassa virus entry inhibition. Lassa virus pseudotype entry inhibition, cell reporter. Potency, µM (doses to about 37.9 µM), most hits filed as inhibitors. 300,000 tested, 1.2% active; calls by dose curve; tested in HEK293 cells; further: nearly all actives have a fitted effect of over 50% in size
Pf growth 48h: P. falciparum growth inhibition at 48 hours (one generation); P. falciparum luciferase growth in erythrocytes, 48 h; Potency, µM (doses to about 28.7 µM), usual class: inhibitors; 310,000 tested, 5.9% active
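A one-generation exposure of luciferase-tagged malaria parasites in RPMI 1640/Albumax erythrocyte culture, 37 C and 5% CO2. Inhibition is inferred from decreased luminescence after adding detection reagent.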
Pf growth 96h: inhibits malaria parasite growth, 96 h | Potency, µM (top dose mostly 28.7 µM), usual class: inhibitors | 320,000 tested, 6.9% active | P. falciparum luciferase reporter growth, 96 h
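Two parasite generations (96 h, 37 C, 5% CO2) of compound exposure in infected erythrocytes (0.05% parasitemia, 2% hematocrit). Luciferase-reporter P. falciparum; decreased luminescence indicates inhibited growth, aimed at apicoplast-acting delayed death.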
Shiga toxin inh: blocks Shiga toxin action in Vero cells; Vero cells, Shiga toxin protein synthesis inhibition reporter; inhibition, % at 38.7 µM; 290,000 tested, 9.2% active; in the data active means inhibition mostly above about 28%, no sharp cut-off; inactive means mostly below about 43%
Marburg entry inh: Marburg virus entry inhibition. Marburg virus pseudotyped entry inhibition, cell reporter. Potency, µM (top dose mostly 37.8 µM), actives largely listed as inhibitors. 300,000 tested, 1.8% active; calls by dose curve; tested in HEK293 cells
Cycloheximide cs: affects cycloheximide protein synthesis inhibition readout, counter-screen. max response, %. AID 2314. 300,000 tested, 12% active. cell reporter, cycloheximide protein synthesis inhibition counterscreen; in the data active means max response mostly above about 13%, no sharp cut-off; inactive means mostly below about 14%; further: read at 38.3 µM for the half of the compounds with a filed dose
Each line names hits and unclear results; the compound was inactive in the other large screens. Sampled rows, rich in hits. Any-hit rate of the full collection: about 19%. Unless noted, the call rests on the fitted dose curve; in most records, active means well fitted inhibition curve with a large enough effect; inconclusive means small, poorly fitted or top-dose-only effect, or another doubt; inactive means no such curve, though single readings can be large or run the other way.

COc1ccccc1CCNC(=O)NC1CCCCC1	Cycloheximide cs 17.7 (no result: Lassa entry inh, Marburg entry inh)
COc1cc(-c2c(-c3cccc(C)c3)oc3ccccc23)cc(OC)c1OC	Pf growth 48h inconclusive, Pf growth 96h 9.3µM (no result: Lassa entry inh, Marburg entry inh)
CC1CCN(C2=C(NS(=O)(=O)c3ccc(Cl)cc3)C(=O)c3ccccc3C2=O)CC1	Pf growth 48h 7.4µM, Pf growth 96h 1.5µM, Shiga toxin inh 85, Cycloheximide cs 22
C#Cc1cccc(C(=O)N2CCCC(C(=O)c3ccc(OC)cc3C)C2)c1 (stereo unspecified)	Pf growth 96h 13.1µM
COc1ccccc1C(=O)Oc1ccc(C(C)C)cc1	Shiga toxin inh 84, Cycloheximide cs 35 (no result: Pf growth 48h)
CCOc1ccc(NC(C)c2cc(Cl)ccc2O)cc1 (stereo unspecified)	none
COc1cccc(C(c2sc3ncnn3c2O)N2CC(C)OC(C)C2)c1 (stereo unspecified)	none (no result: Lassa entry inh, Marburg entry inh)
O=C(COC(=O)C1CC1)NCCNC(=O)COC(=O)C1CC1	none (no result: Shiga toxin inh, Cycloheximide cs)
C=CCN(C(C(=O)OC)C(C)C)S(=O)(=O)C=C (stereo unspecified)	none (no result: Lassa entry inh, Pf growth 48h, Pf growth 96h, Marburg entry inh)
COc1cccc(C(=O)O/N=C(\C)c2cnccn2)c1	Pf growth 96h inconclusive, Cycloheximide cs 18.8
CC1CCN(C(=O)CSc2nnc(-c3ccccc3F)o2)CC1	Shiga toxin inh 56, Marburg entry inh inconclusive
Fc1ccccc1COc1ccc(/C=N/n2cnnc2)cc1	none
O=C(Cn1cnc2ccccc21)N/N=C/c1cccs1	Lassa entry inh inconclusive
Clc1ccc(-n2ncc3c(N4CCCC4)ncnc32)cc1	Lassa entry inh inconclusive, Shiga toxin inh 120, Marburg entry inh inconclusive, Cycloheximide cs 77
COCCN1CC(C(=O)NCc2ccccc2-n2ccnc2C)CCC1=O (stereo unspecified)	none
O=C(c1ccco1)N1CCN(c2ncnc3c2cnn3-c2ccccc2)CC1	Marburg entry inh inconclusive, Cycloheximide cs 25 (no result: Pf growth 96h)
Cc1c(C)c2ccc(OCC(=O)N3CCN(C(=O)C4COc5ccccc5O4)CC3)cc2oc1=O (stereo unspecified)	Pf growth 96h inconclusive (no result: Lassa entry inh, Marburg entry inh)
COc1cc(SC)ccc1C(=O)N1CC(C)OC(C)C1 (stereo unspecified)	Pf growth 48h 1.7µM
O=S(=O)(Nc1nc2ccccc2nc1-[n+]1cccc(N=C([O-])c2ccc(Cl)cc2)c1)c1ccccc1	Lassa entry inh inconclusive, Pf growth 48h inconclusive, Pf growth 96h 8.3µM, Marburg entry inh inconclusive
COc1ccccc1NC(=O)c1coc(=O)c(Br)c1	Shiga toxin inh 104, Cycloheximide cs 77
Cc1ccccc1OCC(=O)N/N=C/c1ccc([N+](=O)[O-])o1	Pf growth 48h 5.2µM, Pf growth 96h 2.1µM (no result: Lassa entry inh)
COc1n[nH]c(C(=O)Nc2nc3ccccc3s2)c1[N+](=O)[O-]	Lassa entry inh inconclusive, Shiga toxin inh 75, Marburg entry inh inconclusive, Cycloheximide cs 33
O=[N+]([O-])c1nn(-c2ccc3c(c2)OCCO3)n(O)c1=NCCCO	Shiga toxin inh 48, Marburg entry inh inconclusive, Cycloheximide cs 18
CCOc1ccc(NC(=O)C(C)Sc2nnnn2C)cc1 (stereo unspecified)	Pf growth 96h inconclusive, Cycloheximide cs 11
CC1CCN(c2ncnc3c2cnn3-c2ccccc2)CC1	Shiga toxin inh 75, Cycloheximide cs 42 (no result: Lassa entry inh, Pf growth 48h, Marburg entry inh)
CCOC(=O)C1CCN(C(=O)CSc2c3c(nc4ccccc24)CCC3)CC1	none
CCc1c(C(=O)N/N=C/c2cccs2)nnn1-c1nonc1N	Shiga toxin inh 45, Cycloheximide cs 23
COc1ccc(CCNC(=O)CN2CCN(c3ccccc3Cl)CC2)cc1	Pf growth 96h inconclusive (no result: Pf growth 48h)
O=C1CSC(c2cn(-c3ccccc3)nc2-c2cc3ccccc3oc2=O)N1Cc1ccccc1 (stereo unspecified)	Lassa entry inh 11µM, Marburg entry inh inconclusive (no result: Pf growth 48h)
COc1ccccc1C(=O)NC(=O)Nc1ccc(-c2cc(C(F)(F)F)nn2-c2ccccc2)cc1	none (no result: Pf growth 48h, Pf growth 96h, Shiga toxin inh, Cycloheximide cs)
COCC1CCN(C(=O)C2CCN(c3nc(-c4ccccc4)nc4c3CCC4)CC2)C1 (stereo unspecified)	Pf growth 48h 7.4µM, Pf growth 96h inconclusive
CCCC(=O)NC(c1ccc(Cl)cc1Cl)c1ccc2cccnc2c1O (stereo unspecified)	Lassa entry inh inconclusive, Pf growth 48h inconclusive, Marburg entry inh 2.2µM
COc1ccccc1NC(=O)CSc1nc(O)cc(=O)n1C	Lassa entry inh inconclusive (no result: Pf growth 96h)
O=C(NCc1ccco1)C1CCN(c2nc3ccccc3n2Cc2ccc(F)cc2)CC1	Pf growth 96h 10.4µM (no result: Lassa entry inh, Pf growth 48h, Marburg entry inh)
N#C/C(=C(/O)CN1CCCC1)c1nc(-c2ccccc2)cs1	Shiga toxin inh 120, Cycloheximide cs 33
CCOC(=O)c1c(C)[nH]c(C)c1C(=O)COC(=O)c1ccc(S(=O)(=O)C(F)F)cc1	Pf growth 96h inconclusive (no result: Lassa entry inh, Shiga toxin inh, Marburg entry inh, Cycloheximide cs)
COc1ccc(OC)c(C(=O)c2oc3ccccc3c2NC(C)=O)c1	Pf growth 48h inconclusive, Marburg entry inh inconclusive
CCCCCOc1ccc(C(=O)OCC(=O)Nc2cc(C)on2)cc1	Pf growth 48h inconclusive (no result: Shiga toxin inh, Cycloheximide cs)
COc1cc(S(=O)(=O)N2CCOCC2)ccc1NC(=O)COC(=O)c1cc(OC)c(OC)c(OC)c1	none (no result: Pf growth 48h, Pf growth 96h, Shiga toxin inh, Cycloheximide cs)
CCN(CC)S(=O)(=O)c1cccc(C(=O)N/N=C/c2cc(OC)c(O)c(OC)c2)c1	none
Cc1ccc(C2=CC(c3ccc(N(C)C)cc3)n3nnnc3N2)cc1 (stereo unspecified)	Cycloheximide cs 26 (no result: Lassa entry inh, Pf growth 48h, Marburg entry inh)
CCCCN(CCCNC(=O)C1CCN(C(=O)c2cc3sccc3n2C)CC1)Cc1ccccc1	Lassa entry inh inconclusive, Pf growth 48h 5.2µM, Marburg entry inh inconclusive
O=C1c2ccccc2C(=O)N1CCC(=O)N1CCCc2ccccc21	Lassa entry inh inconclusive, Cycloheximide cs 34
COc1cccc(-c2nc(CS(=O)CC(=O)NCc3ccc4c(c3)OCO4)c(C)o2)c1 (stereo unspecified)	none (no result: Lassa entry inh, Pf growth 48h, Marburg entry inh)
O=C(Cc1cccc2ccccc12)N/N=C/c1ccc(Sc2cccc3cccnc23)o1	Pf growth 96h 6.6µM (no result: Lassa entry inh, Pf growth 48h)
Cc1ccc(-c2nc(CS(=O)(=O)CC(=O)N3CCCCCC3)c(C)o2)cc1	Pf growth 96h inconclusive (no result: Lassa entry inh, Marburg entry inh)
O=C(CSc1nnnn1C1CCCCC1)NCc1ccco1	Pf growth 96h inconclusive
CCOC(=O)c1c(NCc2ccccc2)n[nH]c1C	Lassa entry inh inconclusive
O=S(=O)(Nc1ccc2nc(N3CCOCC3)sc2c1)c1ccc(Cl)cc1	none (no result: Lassa entry inh, Shiga toxin inh, Marburg entry inh, Cycloheximide cs)
COc1ccc(CCN2CCCC(CN(C)Cc3cc(Cl)c(O)c(OC)c3)C2)cc1 (stereo unspecified)	Pf growth 48h 2.3µM (no result: Lassa entry inh, Marburg entry inh)
